Assay [1] is described as follows: qHTS of pediatric cancer cell lines to identify multiple opportunities for drug repurposing: Primary screen for SJ-GBM2 cells (AID 1347091). Note: potency is the fitted concentration of half-maximal effect. Summed up:
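Eight- or eleven-point concentration series, 48 h treatment at 37 degrees C in growth media; readout CellTiter-Glo luminescence. Potency and efficacy were taken from the concentration-response curves.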
On the technique in general: In qHTS, concentration-response curves come from the screen itself.

Assay [2] can be described thus: qHTS of pediatric cancer cell lines to identify multiple opportunities for drug repurposing: Primary screen for A673 cells (AID 1347092). Note: nearly all actives have a fitted effect of over 45% in size. Note: potency is the fitted concentration of half-maximal effect. In short, it runs like this: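 Luminescence from CellTiter-Glo, taken after 15 min at room temperature, served as the proxy for metabolically active cells following 48 h treatment. Both potency and efficacy were taken from curves fitted to the titration data.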

Assay [3] is described as follows: qHTS of pediatric cancer cell lines to identify multiple opportunities for drug repurposing: Primary screen for SK-N-MC cells (AID 1347093). Note: potency is the fitted concentration of half-maximal effect. In short, it runs like this: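 Metabolically active cells were quantified by ATP-dependent luminescence (CellTiter-Glo, 15 min at room temperature) following 48 h treatment. Cells had been plated at 500-1,000 per well and settled for 5 h beforehand.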

A short description of assay [4]: qHTS of pediatric cancer cell lines to identify multiple opportunities for drug repurposing: Primary screen for BT-37 cells (AID 1347094). Note: potency is the fitted concentration of half-maximal effect. Summed up: (§1)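 Quantitative HTS format: each compound titrated (MIPE 11 points from 0.78 nM, NPC 8 points from 0.59 nM) onto cells plated 5 hours earlier. After 48 h at 37 degrees C, CellTiter-Glo luminescence was recorded.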
The nature of assay [5]: qHTS of pediatric cancer cell lines to identify multiple opportunities for drug repurposing: Primary screen for NB-EBc1 cells (AID 1347095). Note: potency is the fitted concentration of half-maximal effect. In short, it runs like this: as §1
Assay [6] is described as follows: qHTS of pediatric cancer cell lines to identify multiple opportunities for drug repurposing: Primary screen for U-2 OS cells (AID 1347096). Note: nearly all actives have a fitted effect of over 50% in size. Summed up: (§2)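 Cells (500-1,000/well) in growth media were settled 5 h at 37 degrees C, then given compounds for 48 h. Viability was read as CellTiter-Glo luminescence. Primary runs used MIPE at 11 points (0.78 nM-46 µM) and NPC at 8 points (0.59 nM-46 µM); follow-ups used 11 points.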

Assay [7] in a line: qHTS of pediatric cancer cell lines to identify multiple opportunities for drug repurposing: Primary screen for SK-N-SH cells (AID 1347098). Note: nearly all actives have a fitted effect of over 65% in size. Note: potency is the fitted concentration of half-maximal effect. In short, it runs like this: (§3)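 Cells (500-1,000/well) rested 5 h, then received compounds for 48 h; metabolically active cells were measured by CellTiter-Glo luminescence. Final concentrations spanned up to 46 µM (MIPE, 11-point) or 0.59 nM-46 µM (NPC, 8-point) in primary screens, 11-point in follow-ups.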

Assay [8] can be described thus: qHTS of pediatric cancer cell lines to identify multiple opportunities for drug repurposing: Primary screen for NB1643 cells (AID 1347099). Note: nearly all actives have a fitted effect of over 50% in size. Note: potency is the fitted concentration of half-maximal effect. In short, it runs like this:
as §1

Assay [9] can be described thus: qHTS of pediatric cancer cell lines to identify multiple opportunities for drug repurposing: Primary screen for LAN-5 cells (AID 1347100). Note: potency is the fitted concentration of half-maximal effect. Summed up: as §2
Assay [10] can be described thus: qHTS of pediatric cancer cell lines to identify multiple opportunities for drug repurposing: Primary screen for BT-12 cells (AID 1347101). Note: nearly all actives have a fitted effect of over 25% in size. Note: potency is the fitted concentration of half-maximal effect. In short, it runs like this: as §3
The nature of assay [11]: qHTS of pediatric cancer cell lines to identify multiple opportunities for drug repurposing: Primary screen for Rh18 cells (AID 1347102). Note: nearly all actives have a fitted effect of over 65% in size. Note: potency is the fitted concentration of half-maximal effect. Summed up: as §2
Assay [12] in a line: qHTS of pediatric cancer cell lines to identify multiple opportunities for drug repurposing: Primary screen for RD cells (AID 1347104). Note: nearly all actives have a fitted effect of over 55% in size. Note: potency is the fitted concentration of half-maximal effect. Summed up:
as §1

Assay [13] is described as follows: qHTS of pediatric cancer cell lines to identify multiple opportunities for drug repurposing: Primary screen for MG 63 (6-TG R) cells (AID 1347105). Note: nearly all actives have a fitted effect of over 50% in size. Note: potency is the fitted concentration of half-maximal effect. Summed up: as §1
Assay [14] in a line: qHTS of pediatric cancer cell lines to identify multiple opportunities for drug repurposing: Primary screen for control Hh wild type fibroblast cells (AID 1347106).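 Note: series mostly up to about 46 µM; a drop in luminescence marks cytotoxicity and a rise apparent proliferation; nearly all actives have a fitted effect of over 55% in size.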 In short, it runs like this:
as §2

The nature of assay [15]: qHTS of pediatric cancer cell lines to identify multiple opportunities for drug repurposing: Primary screen for Rh30 cells (AID 1347107). Note: nearly all actives have a fitted effect of over 75% in size. Note: potency is the fitted concentration of half-maximal effect. In short, it runs like this:
as §2

Assay [16] in a line: qHTS of pediatric cancer cell lines to identify multiple opportunities for drug repurposing: Primary screen for OHS-50 cells (AID 1347103). Note: nearly all actives have a fitted effect of over 40% in size. Note: potency is the fitted concentration of half-maximal effect. In short, it runs like this: as §3
Assay [17] in a line: qHTS of pediatric cancer cell lines to identify multiple opportunities for drug repurposing: Primary screen for Rh41 cells (AID 1347108). Note: nearly all actives have a fitted effect of over 70% in size. Note: potency is the fitted concentration of half-maximal effect. Summed up:
as §1

Assay [18] can be described thus: qHTS of pediatric cancer cell lines to identify multiple opportunities for drug repurposing: Primary screen for Saos-2 cells (AID 1347097). Note: nearly all actives have a fitted effect of over 40% in size. Note: potency is the fitted concentration of half-maximal effect. In short, it runs like this: as §1
A short description of assay [19]: qHTS of pediatric cancer cell lines to identify multiple opportunities for drug repurposing: Confirmatory screen for A673 cells (AID 1347110).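 Note: potency is the fitted concentration of half-maximal effect; cells exposed to compound for 48 h before the viability read; nearly all actives have a fitted effect of over 65% in size.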 In short, it runs like this: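 qHTS titration format: primary MIPE 0.78 nM-46 µM (11 pts), NPC 0.59 nM-46 µM; confirmation 11 pts. 48 h, CTG luminescence.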

Several values for one entry are separate records, joined by “and”; a condition that tells them apart may be missing. Equal entries are not always repeated. Inconclusive results are not listed. Values without a mark were called inactive. Activity calls are given as the source filed them. Calls come from the whole dose curve; as a rule, active = well fitted curve in the direction sought with a large enough effect; inconclusive = small, poorly fitted or top-dose-only effect, or another doubt; inactive = no such curve, though single readings can be large; an effect the other way counts as inactive or inconclusive.

For 16 molecules, Potency results are on record in PubChem BioAssay (NCATS).

Regarding `FC(F)(F)c1cccc(C2=CCN(CCc3ccc4ccccc4c3)CC2)c1`, the Potency entry in [1], in [2], in assay [3], in assay [4], in assay [5] and in assay [6] was “inactive” throughout. The Potency entry in [7], in [8], in [9], in [10], in assay [11] and in assay [12] was “inactive” in each case. Also, the Potency result in [13], in [14] and in assay [15] was “inactive” each time.

With `OCCOc1ccccc1`, the Potency entry in [1], in assay [2], in assay [3], in assay [4], in assay [5] and in [6] was “inactive” each time. Further, the Potency result in assay [7], in assay [8], in [9], in assay [10], in [11] and in assay [16] was “inactive” in each case. Moreover, the Potency result in assay [12], in assay [13], in [14], in assay [15] and in assay [17] was “inactive” in each case.

On to `O=C1NCN(c2ccccc2)C12CCN(CC1COc3ccccc3O1)CC2` (stereo unspecified), for which the Potency entry in assay [1], in assay [2], in assay [3], in [4], in assay [5] and in assay [6] was “inactive” throughout. The Potency entry in assay [8], in assay [9], in assay [10], in assay [11], in assay [16] and in assay [12] was “inactive” throughout. The Potency entry in assay [13], in assay [14] and in assay [15] was “inactive” each time.

As to `COC[C@H]1OC(=O)c2coc3c2[C@@]1(C)C1=C(C3=O)C2CCC(=O)[C@@]2(C)C[C@H]1OC(C)=O` (stereo partly specified), the Potency is 0.264 µM (active) in assay [1]; 4.69 µM (active) in assay [2]; 1.05 µM (active) in assay [3]; 833 nM (active) in assay [5]; 11.8 µM (active) in assay [8]; 11.8 µM (active) in assay [9]. Also, the Potency in [11] is 20.9 µM (active); in assay [16], 4.32 µM (active); in [12], 18.7 µM (active); in [13] it was 9.35 µM (active); in [17], 18.7 µM (active).

Regarding `CCOP(=S)(OCC)Oc1cc(C)nc(C(C)C)n1`, the Potency result in assay [1], in [2], in assay [3], in assay [4], in assay [5] and in assay [6] was “inactive” throughout. The Potency entry in assay [8], in [9], in assay [10], in assay [11], in assay [16] and in assay [12] was “inactive” each time. The Potency entry in [13], in assay [14] and in assay [15] was “inactive” throughout.

In the case of `C[C@]12CC[C@H]3[C@@H](CCC4=CC(=O)CC[C@@H]43)[C@@H]1CC[C@@H]2OC(=O)CCc1ccccc1`, the Potency entry in [1], in assay [2], in assay [3], in assay [4], in assay [5] and in [6] was “inactive” each time. The Potency entry in assay [8], in [9], in assay [10], in [11], in assay [16] and in assay [12] was “inactive” in each case. For the same molecule, the Potency result in [13], in assay [14], in assay [15] and in assay [17] was “inactive” each time.

Take `Cc1ccc(S(=O)(=O)N[C@@H](CCCCN)C(=O)CCl)cc1`: the Potency result in assay [1], in assay [2], in [4], in assay [5], in assay [6] and in [7] was “inactive” in each case. Also, the Potency entry in assay [8], in assay [9], in assay [11], in assay [16], in assay [12] and in assay [13] was “inactive” throughout. For the same molecule, the Potency entry in assay [14], in assay [15] and in [17] was “inactive” each time. Also, in assay [3], the Potency was 21.1 µM (active).

Turning to `C=C(C)[C@H]1Cc2c(ccc3c2O[C@@H]2COc4cc(OC)c(OC)cc4[C@@H]2C3=O)O1`, the Potency is 0.422 µM (active) in assay [1]; 106 nM (active) and 743 nM (active) in [2]; 299 nM (active) and 590 nM (active) in assay [3]; 777 nM (active) and 2.17 µM (active) in [4]; 3.35 µM (active) and 2.64 µM (active) in assay [5]; 0.944 µM (active) in [18]. In addition, the Potency in assay [9] is 1.68 µM (active) and 526 nM (active); in assay [10], 87.1 nM (active) and 122 nM (active); in [16] it was 138 nM (active) and 243 nM (active); in [17] it was 1.06 µM (active); in assay [19], 3.69 µM (active). For the same molecule, the Potency entry in assay [14] and in assay [15] was “inactive” in each case.

As to `Cc1ccc2c(c1)C1CN(C)CCC1N2` (stereo unspecified), the Potency result in assay [1], in assay [2], in assay [3], in assay [4], in assay [6] and in assay [7] was “inactive” throughout. Also, the Potency entry in assay [8], in assay [9], in assay [10], in assay [11], in assay [16] and in assay [12] was “inactive” each time. Further, the Potency entry in [13], in [14] and in assay [15] was “inactive” in each case.

Consider `CN1C[C@H](CNC(=O)OCc2ccccc2)C[C@@H]2c3cccc4c3c(cn4C)C[C@H]21`, for which the Potency entry in [5], in assay [6], in assay [8], in [13], in assay [14] and in assay [15] was “inactive” each time. Moreover, the Potency in [7] is 27.3 µM (active); in assay [10], 15.5 µM (active); in [16], 21.9 µM (active).

In the case of `CCOC(=O)C1(c2ccccc2)CCN(CCC(C#N)(c2ccccc2)c2ccccc2)CC1`, the Potency in [3] was 4.73 µM (active); in [5], 18800 nM (active); in assay [16] it was 12.3 µM (active). In addition, the Potency result in assay [6] and in [14] was “inactive” in each case.

`O=c1oc2ccccc2c(O)c1C(CC(O)c1ccc(-c2ccc(Br)cc2)cc1)c1ccccc1` (stereo unspecified): the Potency entry in assay [1], in [2], in [4], in assay [5], in assay [6] and in assay [8] was “inactive” throughout. In addition, the Potency result in [9], in [10], in assay [11], in assay [16], in assay [12] and in [13] was “inactive” in each case. For the same molecule, the Potency entry in assay [14], in [15] and in assay [17] was “inactive” each time.

With `CC(CCc1ccccc1)NC(C)C(O)c1ccc(O)cc1` (stereo unspecified), the Potency entry in assay [1], in [2], in [4], in assay [5], in assay [6] and in assay [8] was “inactive” each time. The Potency entry in assay [9], in assay [10], in [11], in [12], in assay [13] and in assay [14] was “inactive” throughout. In assay [15], the Potency result was “inactive”.

In the case of `CC[C@@H](CO)NC(=O)[C@@H]1C=C2c3cccc4c3c(cn4C)C[C@H]2N(C)C1`, the Potency result in assay [1], in assay [3], in assay [4], in [5], in assay [6] and in [18] was “inactive” each time. In addition, the Potency result in assay [11], in assay [16], in assay [12], in [14], in assay [15] and in [17] was “inactive” each time.

As for `CC(O)(CS(=O)(=O)c1ccc(F)cc1)C(=O)Nc1ccc(C#N)c(C(F)(F)F)c1` (stereo unspecified), the Potency was 1.18 µM (active) in assay [2]; 0.469 µM (active) in [3]; 3320 nM (active) in assay [5]; 3.32 µM (active) in assay [8]; 5.9 µM (active) in assay [12]; 3.72 µM (active) in assay [13]. Further, in [15], the Potency is 3.72 µM (active). In addition, the Potency entry in assay [4], in assay [6], in assay [7] and in assay [11] was “inactive” in each case.

`C[C@@H]1[C@@H](C(=O)C[C@H]2O[C@@H]3O[C@]4(C)CC[C@@H]5[C@H](C)CC[C@@H]([C@H]2C)[C@@]35OO4)O[C@@H]2O[C@]3(C)CC[C@H]4[C@H](C)CC[C@@H]1[C@@]24OO3`: the Potency in [3] was 0.372 µM (active); in assay [4], 1.09 µM (active); in assay [5], 469 nM (active); in [8] it was 4.69 µM (active); in assay [9], 16.6 µM (active); in [10], 0.432 µM (active). The Potency in assay [16] is 0.385 µM (active); in assay [19], 6.57 µM (active). Besides, the Potency result in assay [6], in assay [11], in assay [13], in [14] and in [15] was “inactive” in each case.
